Results: PMC7862700, “An all-to-all approach to the identification of sequence-specific readers for epigenetic DNA modifications on cytosine”

Columns and labels:
Assay in all cases: DAPPL (digital affinity profiling via proximity ligation, sequencing); 10 mM Tris-HCl pH 7.5, 50 mM NaCl, 1 mM DTT, 4% glycerol, room temperature, 30 min; GST-TFs on glutathione beads, 16-mer random dsDNA library, 0.1% formaldehyde crosslink after washing; high values mean tight binding
FLI1 = molecular target: T1, FLI1 (Homo sapiens, UniProt Q01543 1-452); settings: protein: recombinant; tags: N-terminal GST; dsDNA, one strand shown
T1 sequence: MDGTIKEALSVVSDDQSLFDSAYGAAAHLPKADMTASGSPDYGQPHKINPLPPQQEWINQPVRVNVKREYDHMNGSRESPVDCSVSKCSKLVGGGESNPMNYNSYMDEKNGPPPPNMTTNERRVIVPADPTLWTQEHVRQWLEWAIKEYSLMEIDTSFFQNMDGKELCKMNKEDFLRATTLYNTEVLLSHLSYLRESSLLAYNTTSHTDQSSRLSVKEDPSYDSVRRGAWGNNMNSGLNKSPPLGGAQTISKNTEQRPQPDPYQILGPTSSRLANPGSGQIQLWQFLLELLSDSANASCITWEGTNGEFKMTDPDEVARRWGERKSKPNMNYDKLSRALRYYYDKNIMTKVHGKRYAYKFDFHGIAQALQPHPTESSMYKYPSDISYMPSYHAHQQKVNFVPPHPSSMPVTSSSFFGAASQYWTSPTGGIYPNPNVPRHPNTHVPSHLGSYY
How it was run: (§1)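 A tag-only sample was pooled with DNA-barcoded human transcription factors that had been expressed in yeast as GST fusions and captured on glutathione beads. The pools were incubated for 30 min at room temperature with 200 nmole of a random double-stranded 16-mer DNA library in Tris/NaCl/DTT/glycerol buffer, then washed, crosslinked with 0.1% formaldehyde, proximity-ligated (BsaI/T4 ligase, 1 h, 37 °C), PCR-amplified and sequenced on an Illumina NextSeq500. Binding signal is each hexamer's read frequency for a factor divided by its frequency for the tag-only sample.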

ELK1 = molecular target: T2, ELK1 (Homo sapiens, UniProt P19419 1-428); settings: protein: recombinant; tags: N-terminal GST; dsDNA, one strand shown
T2 sequence: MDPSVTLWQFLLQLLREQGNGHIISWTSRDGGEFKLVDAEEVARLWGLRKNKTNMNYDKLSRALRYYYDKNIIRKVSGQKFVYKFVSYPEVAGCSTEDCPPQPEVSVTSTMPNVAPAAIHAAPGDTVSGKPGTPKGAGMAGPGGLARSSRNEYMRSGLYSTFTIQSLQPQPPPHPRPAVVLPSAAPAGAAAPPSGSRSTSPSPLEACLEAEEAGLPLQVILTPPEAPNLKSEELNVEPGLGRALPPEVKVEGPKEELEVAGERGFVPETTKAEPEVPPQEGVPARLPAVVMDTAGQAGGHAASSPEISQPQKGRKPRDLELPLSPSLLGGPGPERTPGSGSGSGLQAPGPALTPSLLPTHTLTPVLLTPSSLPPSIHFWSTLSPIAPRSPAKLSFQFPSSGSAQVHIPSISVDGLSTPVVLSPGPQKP
How it was run: as §1

GABPA = molecular target: T3, GABPA (Homo sapiens, UniProt Q06546 1-454); settings: protein: recombinant; tags: N-terminal GST; dsDNA, one strand shown
T3 sequence: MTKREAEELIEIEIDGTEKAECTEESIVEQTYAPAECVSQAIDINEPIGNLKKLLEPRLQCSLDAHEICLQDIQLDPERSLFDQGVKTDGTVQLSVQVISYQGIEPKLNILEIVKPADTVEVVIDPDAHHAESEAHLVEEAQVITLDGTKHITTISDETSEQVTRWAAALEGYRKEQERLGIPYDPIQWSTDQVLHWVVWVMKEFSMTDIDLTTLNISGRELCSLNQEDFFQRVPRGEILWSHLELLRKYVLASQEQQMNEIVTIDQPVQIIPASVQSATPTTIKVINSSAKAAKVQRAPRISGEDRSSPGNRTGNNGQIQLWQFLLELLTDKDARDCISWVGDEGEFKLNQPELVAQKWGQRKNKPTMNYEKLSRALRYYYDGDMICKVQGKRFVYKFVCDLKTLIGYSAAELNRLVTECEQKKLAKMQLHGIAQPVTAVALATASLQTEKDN
How it was run: as §1

ERG = molecular target: T4, ERG (Homo sapiens, UniProt P11308 1-479); settings: protein: recombinant; tags: N-terminal GST; dsDNA, one strand shown
T4 sequence: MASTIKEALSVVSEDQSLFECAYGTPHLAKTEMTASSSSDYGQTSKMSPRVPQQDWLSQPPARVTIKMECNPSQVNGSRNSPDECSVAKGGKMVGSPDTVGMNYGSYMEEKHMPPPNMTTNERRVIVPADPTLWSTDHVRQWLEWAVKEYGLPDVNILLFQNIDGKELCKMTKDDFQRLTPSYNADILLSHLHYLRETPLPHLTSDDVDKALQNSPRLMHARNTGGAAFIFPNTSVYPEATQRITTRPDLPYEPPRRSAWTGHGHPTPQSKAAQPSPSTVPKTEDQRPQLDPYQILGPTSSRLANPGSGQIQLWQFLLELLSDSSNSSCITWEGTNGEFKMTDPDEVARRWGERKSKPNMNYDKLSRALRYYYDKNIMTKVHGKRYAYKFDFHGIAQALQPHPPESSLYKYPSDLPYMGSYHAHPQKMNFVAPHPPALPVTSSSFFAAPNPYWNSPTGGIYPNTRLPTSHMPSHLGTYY
How it was run: as §1

ELF1 = ELF1 (Homo sapiens, UniProt P32519 1-619); settings: protein: recombinant; tags: N-terminal GST; dsDNA, one strand shown
How it was run: as §1

EHF = molecular target: T5, EHF (Homo sapiens, UniProt Q9NZC4 1-300); settings: protein: recombinant; tags: N-terminal GST; dsDNA, one strand shown
T5 sequence: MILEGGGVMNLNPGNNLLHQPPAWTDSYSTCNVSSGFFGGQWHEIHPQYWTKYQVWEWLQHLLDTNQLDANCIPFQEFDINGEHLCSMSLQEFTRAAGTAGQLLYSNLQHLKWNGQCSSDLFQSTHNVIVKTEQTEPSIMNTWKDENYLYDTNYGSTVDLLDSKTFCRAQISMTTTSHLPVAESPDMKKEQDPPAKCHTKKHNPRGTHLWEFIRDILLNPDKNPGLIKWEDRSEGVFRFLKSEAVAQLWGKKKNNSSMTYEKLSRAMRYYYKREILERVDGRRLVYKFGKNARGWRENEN
How it was run: as §1

SPI1 = SPI1 (Homo sapiens, UniProt P17947 1-270); settings: protein: recombinant; tags: N-terminal GST; dsDNA, one strand shown
How it was run: as §1

SPIB = SPIB (Homo sapiens, UniProt Q01892 1-262); settings: protein: recombinant; tags: N-terminal GST; dsDNA, one strand shown
How it was run: as §1

ELK3 = molecular target: T6, ELK3 (Homo sapiens, UniProt P41970 1-407); settings: protein: recombinant; tags: N-terminal GST; dsDNA, one strand shown
T6 sequence: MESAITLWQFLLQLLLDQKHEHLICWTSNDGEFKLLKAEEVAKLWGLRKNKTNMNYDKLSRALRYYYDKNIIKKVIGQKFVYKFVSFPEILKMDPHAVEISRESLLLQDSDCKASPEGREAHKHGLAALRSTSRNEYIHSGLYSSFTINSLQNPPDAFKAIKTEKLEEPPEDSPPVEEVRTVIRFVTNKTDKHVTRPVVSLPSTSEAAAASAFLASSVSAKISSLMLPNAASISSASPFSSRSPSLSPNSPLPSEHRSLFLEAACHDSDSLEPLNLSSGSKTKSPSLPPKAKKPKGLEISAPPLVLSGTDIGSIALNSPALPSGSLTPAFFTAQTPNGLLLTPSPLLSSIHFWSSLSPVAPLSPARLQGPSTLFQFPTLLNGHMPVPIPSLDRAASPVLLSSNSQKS
How it was run: as §1

FEV = molecular target: T7, FEV (Homo sapiens, UniProt Q99581 1-238); settings: protein: recombinant; tags: N-terminal GST; dsDNA, one strand shown
T7 sequence: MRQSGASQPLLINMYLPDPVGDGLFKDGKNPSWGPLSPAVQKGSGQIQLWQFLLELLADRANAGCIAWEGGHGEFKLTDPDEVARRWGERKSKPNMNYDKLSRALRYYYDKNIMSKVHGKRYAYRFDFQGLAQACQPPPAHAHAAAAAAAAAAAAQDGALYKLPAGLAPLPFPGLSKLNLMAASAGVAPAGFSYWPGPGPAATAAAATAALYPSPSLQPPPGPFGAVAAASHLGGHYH
How it was run: as §1

ETV5 = ETV5 (Homo sapiens, UniProt P41161 1-510); settings: protein: recombinant; tags: N-terminal GST; dsDNA, one strand shown
How it was run: as §1

HSF1 = HSF1 (Homo sapiens, UniProt Q00613 1-529); settings: protein: recombinant; tags: N-terminal GST; chain copies: 3; dsDNA, one strand shown
How it was run: as §1

SPIC = molecular target: T8, SPIC (Homo sapiens, UniProt Q8N5J4 1-248); settings: protein: recombinant; tags: N-terminal GST; dsDNA, one strand shown
T8 sequence: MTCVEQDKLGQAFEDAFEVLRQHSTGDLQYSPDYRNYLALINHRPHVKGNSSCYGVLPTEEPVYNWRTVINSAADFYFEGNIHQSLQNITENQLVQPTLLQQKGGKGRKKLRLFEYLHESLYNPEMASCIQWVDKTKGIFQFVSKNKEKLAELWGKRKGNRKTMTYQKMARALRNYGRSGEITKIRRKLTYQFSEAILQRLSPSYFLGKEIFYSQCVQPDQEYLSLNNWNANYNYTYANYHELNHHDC
How it was run: as §1

ELF4 = ELF4 (Homo sapiens, UniProt Q99607 1-663); settings: protein: recombinant; tags: N-terminal GST; dsDNA, one strand shown
How it was run: as §1

ELK4 = molecular target: T9, ELK4 (Homo sapiens, UniProt P28324-2 1-405); settings: protein: recombinant; tags: N-terminal GST; dsDNA, one strand shown
T9 sequence: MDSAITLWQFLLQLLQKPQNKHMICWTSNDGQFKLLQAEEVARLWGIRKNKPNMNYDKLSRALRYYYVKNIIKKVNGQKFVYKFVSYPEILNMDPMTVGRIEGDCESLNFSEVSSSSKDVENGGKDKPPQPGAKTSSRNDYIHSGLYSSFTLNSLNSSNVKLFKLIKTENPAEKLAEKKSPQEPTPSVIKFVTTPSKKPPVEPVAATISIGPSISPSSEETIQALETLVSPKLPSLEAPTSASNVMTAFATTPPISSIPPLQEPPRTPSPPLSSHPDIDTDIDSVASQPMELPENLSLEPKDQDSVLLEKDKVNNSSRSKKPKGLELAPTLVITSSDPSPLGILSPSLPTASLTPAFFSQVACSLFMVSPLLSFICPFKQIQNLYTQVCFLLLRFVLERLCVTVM
How it was run: as §1

ETV2 = molecular target: T10, ETV2 (Homo sapiens, UniProt O00321 1-342); settings: protein: recombinant; tags: N-terminal GST; dsDNA, one strand shown
T10 sequence: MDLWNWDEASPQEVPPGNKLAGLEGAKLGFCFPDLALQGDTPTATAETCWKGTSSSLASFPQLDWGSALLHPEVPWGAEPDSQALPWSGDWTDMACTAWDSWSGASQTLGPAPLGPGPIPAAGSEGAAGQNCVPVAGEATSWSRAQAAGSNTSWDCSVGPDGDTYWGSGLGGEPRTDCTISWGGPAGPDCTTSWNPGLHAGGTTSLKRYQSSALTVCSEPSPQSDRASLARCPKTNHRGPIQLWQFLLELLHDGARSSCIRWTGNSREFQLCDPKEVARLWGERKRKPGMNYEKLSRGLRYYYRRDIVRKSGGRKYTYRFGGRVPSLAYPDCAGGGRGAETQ
How it was run: as §1

ELF3 = molecular target: T11, ELF3 (Homo sapiens, UniProt P78545 1-371); settings: protein: recombinant; tags: N-terminal GST; dsDNA, one strand shown
T11 sequence: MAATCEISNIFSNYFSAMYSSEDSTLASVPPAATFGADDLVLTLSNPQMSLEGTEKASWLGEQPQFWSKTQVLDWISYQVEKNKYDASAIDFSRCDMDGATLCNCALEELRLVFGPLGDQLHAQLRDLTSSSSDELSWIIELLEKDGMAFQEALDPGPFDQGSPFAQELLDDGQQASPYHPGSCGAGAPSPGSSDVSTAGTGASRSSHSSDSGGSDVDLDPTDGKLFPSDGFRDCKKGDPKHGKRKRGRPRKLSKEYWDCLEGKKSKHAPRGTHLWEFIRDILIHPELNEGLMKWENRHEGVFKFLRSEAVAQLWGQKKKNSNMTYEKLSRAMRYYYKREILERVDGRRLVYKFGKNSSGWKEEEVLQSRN
How it was run: as §1

ETV1 = ETV1 (Homo sapiens, UniProt P50549 1-477); settings: protein: recombinant; tags: N-terminal GST; dsDNA, one strand shown
How it was run: as §1

ETV1, sequence (P50549 whole entry): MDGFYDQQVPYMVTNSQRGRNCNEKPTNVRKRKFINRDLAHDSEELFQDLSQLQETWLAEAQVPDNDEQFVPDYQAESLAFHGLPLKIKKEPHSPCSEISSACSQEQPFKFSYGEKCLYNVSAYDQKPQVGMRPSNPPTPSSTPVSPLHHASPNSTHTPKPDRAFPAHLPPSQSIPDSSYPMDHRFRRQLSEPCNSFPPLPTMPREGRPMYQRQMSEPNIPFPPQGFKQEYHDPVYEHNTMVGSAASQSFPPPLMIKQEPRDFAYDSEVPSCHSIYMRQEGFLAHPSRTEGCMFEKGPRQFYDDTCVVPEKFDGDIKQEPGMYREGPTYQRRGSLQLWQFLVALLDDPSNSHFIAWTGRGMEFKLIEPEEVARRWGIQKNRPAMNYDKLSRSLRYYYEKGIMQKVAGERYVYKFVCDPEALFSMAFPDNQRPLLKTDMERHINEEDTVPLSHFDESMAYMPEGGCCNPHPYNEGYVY
ELF4, sequence (Q99607 whole entry): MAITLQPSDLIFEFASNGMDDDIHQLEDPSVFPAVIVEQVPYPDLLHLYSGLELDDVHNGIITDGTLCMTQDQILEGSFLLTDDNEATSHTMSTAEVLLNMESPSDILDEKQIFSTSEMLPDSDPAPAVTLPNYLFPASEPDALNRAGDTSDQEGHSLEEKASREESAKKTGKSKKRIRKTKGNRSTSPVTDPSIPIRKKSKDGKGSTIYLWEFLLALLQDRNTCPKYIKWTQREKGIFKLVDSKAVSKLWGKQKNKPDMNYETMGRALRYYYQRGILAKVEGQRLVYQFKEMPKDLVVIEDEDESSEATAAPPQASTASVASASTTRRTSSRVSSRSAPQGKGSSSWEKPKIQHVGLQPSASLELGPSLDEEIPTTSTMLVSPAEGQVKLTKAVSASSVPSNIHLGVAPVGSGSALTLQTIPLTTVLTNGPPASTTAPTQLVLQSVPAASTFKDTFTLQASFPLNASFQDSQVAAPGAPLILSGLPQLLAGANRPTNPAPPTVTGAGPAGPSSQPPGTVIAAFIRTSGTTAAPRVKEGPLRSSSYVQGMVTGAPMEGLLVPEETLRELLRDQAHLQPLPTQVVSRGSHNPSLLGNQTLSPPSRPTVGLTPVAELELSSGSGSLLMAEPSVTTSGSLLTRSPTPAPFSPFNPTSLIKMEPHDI
HSF1, sequence (Q00613 whole entry): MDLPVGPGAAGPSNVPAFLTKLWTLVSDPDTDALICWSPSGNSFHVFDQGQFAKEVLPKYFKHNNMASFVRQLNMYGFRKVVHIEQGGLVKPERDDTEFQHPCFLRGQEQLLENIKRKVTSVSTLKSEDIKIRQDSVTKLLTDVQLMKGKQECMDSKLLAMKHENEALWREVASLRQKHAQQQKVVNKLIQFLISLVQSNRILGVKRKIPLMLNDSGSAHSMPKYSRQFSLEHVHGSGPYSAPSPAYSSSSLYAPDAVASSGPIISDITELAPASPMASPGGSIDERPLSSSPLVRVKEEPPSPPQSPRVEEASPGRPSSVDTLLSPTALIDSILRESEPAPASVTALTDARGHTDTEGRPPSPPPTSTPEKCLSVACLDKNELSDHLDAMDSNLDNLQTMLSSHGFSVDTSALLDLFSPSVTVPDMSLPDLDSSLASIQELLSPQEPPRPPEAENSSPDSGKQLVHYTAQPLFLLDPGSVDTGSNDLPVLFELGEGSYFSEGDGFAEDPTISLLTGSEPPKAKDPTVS
ELF1, sequence (P32519 whole entry): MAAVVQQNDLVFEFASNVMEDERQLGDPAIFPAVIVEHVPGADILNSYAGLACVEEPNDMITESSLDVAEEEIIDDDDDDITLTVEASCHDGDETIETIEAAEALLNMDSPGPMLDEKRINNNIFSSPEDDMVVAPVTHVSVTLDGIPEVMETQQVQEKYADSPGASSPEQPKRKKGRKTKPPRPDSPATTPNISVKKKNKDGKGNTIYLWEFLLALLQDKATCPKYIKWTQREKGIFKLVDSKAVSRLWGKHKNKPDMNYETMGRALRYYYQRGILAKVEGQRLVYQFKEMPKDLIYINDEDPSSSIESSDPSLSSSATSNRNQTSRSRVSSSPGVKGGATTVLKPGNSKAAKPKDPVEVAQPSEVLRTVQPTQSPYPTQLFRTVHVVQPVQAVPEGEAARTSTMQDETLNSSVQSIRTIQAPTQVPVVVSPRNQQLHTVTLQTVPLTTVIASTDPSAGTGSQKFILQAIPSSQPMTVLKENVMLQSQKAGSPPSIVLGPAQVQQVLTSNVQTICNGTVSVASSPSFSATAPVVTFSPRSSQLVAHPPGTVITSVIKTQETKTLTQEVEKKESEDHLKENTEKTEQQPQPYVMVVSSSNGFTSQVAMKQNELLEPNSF
SPIB, sequence (Q01892 whole entry): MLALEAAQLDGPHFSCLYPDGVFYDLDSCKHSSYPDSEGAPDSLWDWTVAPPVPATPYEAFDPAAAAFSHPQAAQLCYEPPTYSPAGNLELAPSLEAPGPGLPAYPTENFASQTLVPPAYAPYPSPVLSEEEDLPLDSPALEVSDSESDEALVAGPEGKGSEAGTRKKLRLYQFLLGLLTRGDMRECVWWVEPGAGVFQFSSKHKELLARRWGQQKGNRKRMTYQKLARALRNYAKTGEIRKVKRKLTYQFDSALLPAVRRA
ETV5, sequence (P41161 whole entry): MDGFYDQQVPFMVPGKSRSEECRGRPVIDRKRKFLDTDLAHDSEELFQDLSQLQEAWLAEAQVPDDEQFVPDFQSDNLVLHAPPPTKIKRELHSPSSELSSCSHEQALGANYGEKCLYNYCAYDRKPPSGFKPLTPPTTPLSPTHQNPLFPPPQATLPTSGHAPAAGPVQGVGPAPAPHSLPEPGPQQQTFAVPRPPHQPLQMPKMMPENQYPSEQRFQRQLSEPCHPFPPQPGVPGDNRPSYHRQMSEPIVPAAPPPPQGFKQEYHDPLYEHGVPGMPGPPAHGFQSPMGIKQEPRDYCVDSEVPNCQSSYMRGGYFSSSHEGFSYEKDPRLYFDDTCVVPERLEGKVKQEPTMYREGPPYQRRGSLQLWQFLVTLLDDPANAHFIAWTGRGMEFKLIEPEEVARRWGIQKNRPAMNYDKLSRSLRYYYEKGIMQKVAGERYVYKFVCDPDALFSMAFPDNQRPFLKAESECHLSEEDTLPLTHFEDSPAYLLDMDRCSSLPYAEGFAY

**Q.** How did the binding signal (FLI1) turn out when TGGCAC was run?
**A.** 1.19 fold enrichment (6-mer frequency, TF over GST control)

**Q.** And the binding signal (ELK1)?
**A.** 1.23 fold enrichment (6-mer frequency, TF over GST control)

**Q.** What about the binding signal (GABPA) of the same sequence?
**A.** 1.15 fold enrichment (6-mer frequency, TF over GST control)

**Q.** What about the binding signal (ERG) of the same sequence?
**A.** 1.27 fold enrichment (6-mer frequency, TF over GST control)

**Q.** What about the binding signal (ELF1) of the same sequence?
**A.** 1.09 fold enrichment (6-mer frequency, TF over GST control)

**Q.** What about the binding signal (EHF) of the same sequence?
**A.** 1.26 fold enrichment (6-mer frequency, TF over GST control)

**Q.** And the binding signal (SPI1)?
**A.** 1.14 fold enrichment (6-mer frequency, TF over GST control)

**Q.** And the binding signal (SPIB)?
**A.** 1.18 fold enrichment (6-mer frequency, TF over GST control)

**Q.** What about the binding signal (ELK3) of the same sequence?
**A.** 1.17 fold enrichment (6-mer frequency, TF over GST control)

**Q.** And the binding signal (FEV)?
**A.** 1.31 fold enrichment (6-mer frequency, TF over GST control)

**Q.** What about the binding signal (ETV5) of the same sequence?
**A.** 1.18 fold enrichment (6-mer frequency, TF over GST control)

**Q.** And the binding signal (HSF1)?
**A.** 1.03 fold enrichment (6-mer frequency, TF over GST control)

**Q.** And the binding signal (SPIC)?
**A.** 1.24 fold enrichment (6-mer frequency, TF over GST control)

**Q.** What about the binding signal (ELF4) of the same sequence?
**A.** 1.25 fold enrichment (6-mer frequency, TF over GST control)

**Q.** What about the binding signal (ELK4) of the same sequence?
**A.** 1.12 fold enrichment (6-mer frequency, TF over GST control)

**Q.** What about the binding signal (ETV2) of the same sequence?
**A.** 1.24 fold enrichment (6-mer frequency, TF over GST control)

**Q.** And the binding signal (ELF3)?
**A.** 1.18 fold enrichment (6-mer frequency, TF over GST control)

**Q.** And the binding signal (ETV1)?
**A.** 1.11 fold enrichment (6-mer frequency, TF over GST control)
